Among the test systems are NCI-H23 lung; NCI-H226 lung; NCI-H322M lung; HOP-62 NSCLC; NCI-H460 lung; NCI-H522 lung; A549/ATCC NSCLC; 786-0 renal; COLO 205 colon; DU-145 prostate; K-562 leukemia; MALME-3M melanoma; MDA-MB-231 breast; RXF 393 renal; SF-268 CNS; SF-295 CNS; SF-539 CNS; UACC-257 melanoma; M14 melanoma.
Assay in all cases: NCI-60 one-dose screen, 48 h (100 = growth as untreated, 0 = no growth, -100 = all killed)
What all share (conditions): 10 µM unless noted

Molecules are shown by their SMILES. The panel holds about 83,000 compounds, 20% with a hit somewhere; the sample as a whole holds those more often.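 Note: values are percent growth. 100 is the growth of untreated cells, values between 100 and 0 indicate rising inhibition; between -100 and 0 indicates cell death.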 A number with no mark means an inactive call. Activity calls are given as the source filed them. Rule for the calls: active = growth percent below 10; inactive = the rest.

As for `COc1cc(/C=C\c2cc(/C=C\c3ccc(O)c(OC)c3)n(C(=O)Nc3ccc(C(F)(F)F)cc3)n2)ccc1O`, the growth in the assay with NCI-H23 lung is 51.3%; in the assay with NCI-H226 lung, 82.7%; in the assay with NCI-H322M lung it was 82.7%; in the assay on HOP-62 NSCLC, 62.9%; in the assay with NCI-H460 lung, 18.3%; in the assay with NCI-H522 lung, 7.32% (active). Besides, the growth is 43% in the assay with A549/ATCC NSCLC; 20.1% with 786-0 renal; 51.3% in the assay on COLO 205 colon; 47.6% in the assay on DU-145 prostate; 9.45% (active) in the assay on K-562 leukemia; 52.3% in the assay on MALME-3M melanoma. Moreover, the growth with MDA-MB-231 breast is 54.8%; in the assay with RXF 393 renal it was 22.7%; in the assay with SF-268 CNS, 37.1%; with SF-295 CNS, 83.4%; with SF-539 CNS, 29%; in the assay on UACC-257 melanoma, 25%. The growth in the assay on M14 melanoma was 29.5%.

For `Cc1ccc(C)c2c1SC1=NNC(Oc3ccc(Cl)cc3)=C(C#N)C(=N)N12`, the growth in the assay with NCI-H23 lung is 92.7%; in the assay on NCI-H226 lung, 94.2%; with NCI-H322M lung, 101%; in the assay with HOP-62 NSCLC, 103%; in the assay on NCI-H460 lung it was 99.9%; in the assay with NCI-H522 lung, 87.9%. Further, the growth in the assay on A549/ATCC NSCLC was 108%; in the assay on 786-0 renal, 110%; in the assay on COLO 205 colon, 105%; in the assay with DU-145 prostate, 112%; in the assay on K-562 leukemia it was 95.1%; in the assay on MALME-3M melanoma, 123%. Moreover, the growth in the assay with MDA-MB-231 breast was 99.6%; in the assay on RXF 393 renal it was 118%; with SF-268 CNS, 113%; in the assay on SF-295 CNS, 93.7%; in the assay on SF-539 CNS it was 103%; in the assay with UACC-257 melanoma, 101%. Also, the growth with M14 melanoma is 107%.

As for `O=C(CCl)Nc1cc(O)c2c(c1)C(=O)c1cccc(O)c1C2=O`, the growth in the assay on NCI-H23 lung is -45% (active); with NCI-H226 lung, -20.6% (active); in the assay on NCI-H322M lung, 59%; in the assay with HOP-62 NSCLC, -100% (active); with NCI-H460 lung, -43.5% (active); in the assay on NCI-H522 lung it was -89% (active). Also, the growth in the assay with A549/ATCC NSCLC is 91%; in the assay with 786-0 renal, -71.5% (active); in the assay on COLO 205 colon, -81.5% (active); with DU-145 prostate, -82.5% (active); in the assay on K-562 leukemia it was -46.2% (active); with MALME-3M melanoma it was -72.9% (active). In addition, the growth in the assay on MDA-MB-231 breast is -27.7% (active); in the assay on RXF 393 renal, -67.1% (active); with SF-268 CNS, -49.5% (active); with SF-295 CNS, 61.7%; in the assay on SF-539 CNS it was -32.3% (active); in the assay with UACC-257 melanoma, 5.96% (active). Moreover, the growth in the assay on M14 melanoma is -33.2% (active).

Turning to `C#Cc1cccc(Nc2nc3cc([N+](=O)[O-])ccc3nc2Nc2ccc(O)cc2)c1`, the growth was 9.92% (active) in the assay with NCI-H23 lung; 50.3% in the assay with NCI-H226 lung; 16.8% in the assay with NCI-H322M lung; 21.4% in the assay on HOP-62 NSCLC; -24% (active) with NCI-H460 lung; -53.6% (active) with NCI-H522 lung. The growth is 11.3% in the assay with A549/ATCC NSCLC; -11.7% (active) with 786-0 renal; -49.9% (active) in the assay with COLO 205 colon; 23.3% in the assay with DU-145 prostate; -30% (active) in the assay on K-562 leukemia; 51.2% in the assay on MALME-3M melanoma. Besides, the growth was -48.2% (active) in the assay on MDA-MB-231 breast; 54.8% in the assay on RXF 393 renal; 27.3% with SF-268 CNS; 1.66% (active) with SF-295 CNS; 21.8% with SF-539 CNS; 25.9% in the assay with UACC-257 melanoma. For the same compound, in the assay with M14 melanoma, the growth is -52.5% (active).

With `COc1cccc(N2CCN(c3ncnc4cc[nH]c34)CC2)c1`, the growth with NCI-H23 lung was 42.8%; in the assay with NCI-H226 lung it was 55.1%; with NCI-H322M lung it was 94%; in the assay on HOP-62 NSCLC, 34.2%; in the assay with NCI-H460 lung, 66.9%; in the assay with NCI-H522 lung, 51.5%. Besides, the growth is 60.2% with A549/ATCC NSCLC; 70.9% with 786-0 renal; 88.2% in the assay with COLO 205 colon; 90.6% in the assay with DU-145 prostate; 37.7% in the assay on K-562 leukemia; 75.1% with MALME-3M melanoma. The growth with MDA-MB-231 breast is 84.4%; in the assay with RXF 393 renal, 99.3%; in the assay with SF-268 CNS, 90.7%; with SF-295 CNS, 44.2%; with SF-539 CNS, 72.8%; in the assay with UACC-257 melanoma it was 47.5%. Also, the growth with M14 melanoma was 58.2%.

Take `O=C(Nc1ccc(Br)cc1)c1ccc(Cl)c(Cl)c1`: the growth with NCI-H23 lung is 26.2%; in the assay with NCI-H226 lung, 61.8%; with NCI-H322M lung it was 42.3%; with HOP-62 NSCLC it was 98.3%; in the assay with NCI-H460 lung, 14%; in the assay with NCI-H522 lung, 60.2%. Further, the growth in the assay on A549/ATCC NSCLC was 63.4%; in the assay on 786-0 renal it was 73.1%; with COLO 205 colon, 83.9%; in the assay on DU-145 prostate it was 34.7%; in the assay with K-562 leukemia it was 12.9%; with MALME-3M melanoma it was 48.5%. Further, the growth in the assay on MDA-MB-231 breast was 56%; in the assay with RXF 393 renal it was 112%; with SF-268 CNS, 73.6%; in the assay on SF-295 CNS, 6.6% (active); with SF-539 CNS, 67.5%; with UACC-257 melanoma, 102%. For the same compound, the growth in the assay on M14 melanoma was 64.5%.

Regarding `CCOC(=O)c1cc(C(=O)OCC)c(C)nc1C`, the growth in the assay with NCI-H23 lung was 102%; in the assay with NCI-H226 lung, 105%; in the assay on NCI-H322M lung, 106%; with HOP-62 NSCLC, 102%; in the assay with NCI-H460 lung it was 111%; in the assay with NCI-H522 lung, 103%. Further, the growth was 101% in the assay on A549/ATCC NSCLC; 106% in the assay with 786-0 renal; 109% with COLO 205 colon; 109% in the assay with DU-145 prostate; 91.4% in the assay on K-562 leukemia; 104% in the assay with MALME-3M melanoma. For the same compound, the growth with MDA-MB-231 breast was 107%; with RXF 393 renal it was 117%; in the assay with SF-268 CNS it was 108%; with SF-295 CNS, 107%; with SF-539 CNS, 103%; in the assay with UACC-257 melanoma, 107%. Besides, the growth with M14 melanoma was 111%.

Consider `CC1=CC(=O)OC1C/C=C(\C)CCC1[C@@]2(C)CCC[C@@](C)(C(=O)O)C2CC[C@@]1(C)O` (some centres not stated), for which the growth with NCI-H23 lung is 68.4%; in the assay on NCI-H226 lung, 43.7%; in the assay with NCI-H322M lung, 55%; with HOP-62 NSCLC, 51.7%; with NCI-H460 lung, 9.27% (active); with NCI-H522 lung, 59.3%. The growth in the assay with A549/ATCC NSCLC was 29.3%; in the assay on 786-0 renal, 54.6%; with COLO 205 colon, 86.7%; with DU-145 prostate, 36.8%; in the assay on K-562 leukemia, 28.4%; with MALME-3M melanoma, 58.4%. The growth in the assay on MDA-MB-231 breast was 34.3%; in the assay with RXF 393 renal it was 49.2%; in the assay on SF-268 CNS it was 71.4%; with SF-295 CNS, 85.5%; in the assay on SF-539 CNS, 81.3%; in the assay on UACC-257 melanoma it was 48.6%. Moreover, the growth with M14 melanoma was 25.7%.

These data come from PubChem BioAssay (NCI).
